Experimental data taken from PubChem BioAssay (Tox21).
Several values for one entry are separate records, joined by “and”; a condition that tells them apart may be missing. Equal entries are not always repeated. Inconclusive results are not listed. Entries that show only a call come without a potency. Activity calls are given as the source filed them. Calls follow the shape of the dose curve; as a rule, active = well fitted cell-killing curve with a large enough effect in the repeat runs; inconclusive = weak or mixed curves, or effect the other way; inactive = no such curve, though single readings can be large or run the other way.

assay: qHTS assay to identify small molecule antagonists of the peroxisome proliferator-activated receptor gamma (PPARg) signaling pathway - cell viability counter screen (AID 743194); settings: PPARg-bla HEK293H viability, CellTiter-Glo luminescence, 17 h, co-treated with 50 nM rosiglitazone; series mostly up to 62.6 µM; also: nearly all actives have a fitted effect of over 55% in size
Description: U.S. Tox21 Program National Center for Advancing Translational Sciences [NCATS] NIH Chemical Genomics Center [NCGC] U.S. Environmental Protection Agency [EPA] National Institutes of Environmental Health Sciences [NIEHS] National Toxicology Program [NTP] U.S. Food and Drug Administration [FDA] Tox21 Assay Overview: The peroxisome proliferator-activated receptors (PPARs) are lipid-activated transcription factors of the nuclear receptor superfamily with three distinct subtypes namely PPAR alpha, PPAR delta (also called PPAR beta) and PPAR gamma (PPARg). All these subtypes heterodimerize with Retinoid X receptor (RXR) and these heterodimers regulate transcription of various genes. PPAR-gamma receptor (glitazone receptor) is involved in the regulation of glucose and lipid metabolism. To identify the compounds that activate PPAR-gamma signaling, GeneBLAzer PPAR gamma UAS-bla HEK293H cell line (Invitrogen, Carlsbad, CA, USA) containing a beta-lactamase reporter gene under the control of an Upstream Activator Sequence (UAS) was used to screen the Tox21 compound library. The cytotoxicity of the Tox21 compound library against the PPARg-bla cell line was tested in parallel by measuring the cell viability using CellTiter-Glo assay in the same wells.
Tox21 Assay Protocol Summary: PPARg-bla cells were dispensed at 3000 cells/5uL/well in 1536-well black wall/clear bottom plates using a Multidrop Combi (Thermo Fisher Scientific, Waltham, MA) dispenser. After the assay plates were incubated at 37 C and 5% CO2 for 5 h, 23 nL of compounds dissolved in DMSO, positive controls or DMSO only was transferred to the assay plate by a Pintool station (Kalypsys, San Diego, CA), followed by addition of 1ul Rosiglitazone (50 nM, final concentration in the wells). The assay plates were incubated at 37 C for 17 h, and then 1 uL of LiveBLAzerTM B/G FRET substrate was added using a Bioraptr Flying Reagent Dispenser (FRD) workstation (Beckman Coulter, Indianapolis, IN, USA). The assay plates were incubated at room temperature for 1 h and fluorescence intensity was measured by an Envision plate reader (PerkinElmer, Shelton, CT). For cell viability readout that measures cytotoxicity, 4 ul/well of CellTiter-Glo reagent was added into the assay plates using a Flying Reagent Dispenser. After 30 min incubation at room temperature, the luminescence intensity in the plates was measured using a ViewLux plate reader (PerkinElmer).
Potency is read from the fitted curve at half-maximal effect.

Q: Which Potency does the source give for `CNCc1cc(F)ccc1Oc1ccc(Cl)c(Cl)c1` here?
A: Its Potency is “inactive”.

Q: Which Potency does the source give for `NNc1nc(-c2ccc(N)cc2)cs1` here?
A: The Potency was “inactive”.

Q: Which Potency does the source give for `CC(C)CCCCCCCCCCCCCCC(=O)O` here?
A: Its Potency is “inactive”.

Q: Which Potency does the source give for `CC(C)(C)NC(=O)[C@@H]1C[C@@H]2CCCC[C@@H]2CN1C[C@@H](O)[C@H](Cc1ccccc1)NC(=O)[C@H](CC(N)=O)NC(=O)c1ccc2ccccc2n1` here?
A: Its Potency is 49.6 µM (active).

Q: For `CN(C)c1ccc(C2(c3ccc(N(C)C)cc3)OC(=O)c3cc(N(C)C)ccc32)cc1`, which Potency is on record?
A: The Potency was “inactive”.

Q: Which Potency does the source give for `CC1=C(C(=O)OC(C)C)C(c2cccc([N+](=O)[O-])c2)C(C(=O)OC2CN(C(c3ccccc3)c3ccccc3)C2)=C(N)N1` (stereo not given) here?
A: Its Potency is 23.7 µM (active).

Q: With `COC(=O)C1=C(C)NC(C)=C(C(=O)OCC(C)C)C1c1ccccc1[N+](=O)[O-]` (stereo not given) as the molecule, how does the Potency read?
A: The Potency was “inactive”.

Q: For `Cc1cc(O)c2ccccc2c1O`, which Potency is on record?
A: The Potency was 10.6 µM (active).

Q: For `CSc1ccc2c(c1)C(N1CCN(C)CC1)Cc1ccccc1S2` (stereo not given), which Potency is on record?
A: Its Potency is 18.8 µM (active).

Q: Which Potency does the source give for `CCCC/C=C/CCCCO` here?
A: Its Potency is “inactive”.

Q: With `Cc1cc(O)c(C(C)(C)C)cc1Sc1cc(C(C)(C)C)c(O)cc1C` as the molecule, how does the Potency read?
A: The Potency was 10.9 µM (active).

Q: With `ON=C1CCCC1` as the molecule, how does the Potency read?
A: Its Potency is “inactive”.

Q: With `CN1CCC(Nc2ncc3ncnc(Nc4ccc(F)c(Cl)c4)c3n2)CC1` as the molecule, how does the Potency read?
A: Its Potency is “inactive”.

Q: For `Nc1ccc2c3c(cccc13)-c1ccccc1-2`, which Potency is on record?
A: Its Potency is 49.5 µM (active).

Q: For `Cc1cc2c(cc1C(F)(F)F)N(C(=O)Nc1ccc(Oc3cccnc3C)nc1)CC2`, which Potency is on record?
A: Its Potency is “inactive”.

Q: For `O=C(N/N=C/c1ccccc1O)c1ccncc1`, which Potency is on record?
A: Its Potency is “inactive”.

Q: For `O=C1c2c(O)ccc(Nc3ccc(CCO)cc3)c2C(=O)c2c([N+](=O)[O-])ccc(O)c21`, which Potency is on record?
A: Its Potency is “inactive”.

Q: For `COc1ccc(-c2ccc3cc(C(=O)O)ccc3c2)cc1C12CC3CC(CC(C3)C1)C2`, which Potency is on record?
A: Its Potency is 23.7 µM (active).

Q: With `Cc1cc(=O)oc2cc(N(C)C)ccc12` as the molecule, how does the Potency read?
A: Its Potency is “inactive”.

Q: With `Oc1ccc2c(c1)-c1ccccc1C2` as the molecule, how does the Potency read?
A: The Potency was “inactive”.

Q: Which Potency does the source give for `Nc1ccc2cc(S(=O)(=O)O)cc(O)c2c1N=Nc1ccccc1C(F)(F)F` here?
A: The Potency was “inactive”.

Q: For `CN(C)CCCOC1(Cc2ccccc2)CCCCCC1`, which Potency is on record?
A: Its Potency is “inactive”.

Q: For `CCCCCOC(=O)CCCC`, which Potency is on record?
A: The Potency was “inactive”.

Q: For `CCCCCCCCCCC=O`, which Potency is on record?
A: The Potency was “inactive”.

Q: For `Oc1cccc2cc3cccc(O)c3c(O)c12`, which Potency is on record?
A: The Potency was “inactive”.

Q: For `CC(C)c1ccc2c(c1)CC[C@H]1[C@](C)(CN)CCC[C@]21C`, which Potency is on record?
A: Its Potency is 11 µM (active).

Q: For `Cn1cc(C(=O)[C@@H]2CCc3nc[nH]c3C2)c2ccccc21`, which Potency is on record?
A: Its Potency is “inactive”.

Q: For `CCCCCCCCOC(=O)c1ccc(O)cc1`, which Potency is on record?
A: The Potency was “inactive”.

Q: With `CC(C)(C)CC(C)(C)c1ccc(OCCOCC[N+](C)(C)Cc2ccccc2)cc1` as the molecule, how does the Potency read?
A: The Potency was 19.5 µM (active) and 29.8 µM (active).

Q: With `O=c1cc(-c2ccc(O)cc2)oc2cc(O)cc(O)c12` as the molecule, how does the Potency read?
A: Its Potency is “inactive”.

Q: For `Cc1cc(O)c(C(C)(C)C)cc1C(C)(C)C`, which Potency is on record?
A: Its Potency is 49 µM (active).

Q: With `O=C(O)c1c(Cl)cccc1Cl` as the molecule, how does the Potency read?
A: The Potency was “inactive”.

Q: With `Cc1cc(CCN2CCN(c3nsc4ccccc34)CC2)cc2c1NC(=O)CC2(C)C` as the molecule, how does the Potency read?
A: Its Potency is 19.5 µM (active).

Q: For `Clc1ccc2n[nH]nc2c1`, which Potency is on record?
A: The Potency was “inactive”.

Q: Which Potency does the source give for `CCC(CN)=C(c1ccccc1)c1ccccc1` here?
A: The Potency was “inactive”.

Q: For `CCN(CC)CCNC(=O)c1c(C)[nH]c(/C=C2\C(=O)Nc3ccc(F)cc32)c1C`, which Potency is on record?
A: Its Potency is 16.8 µM (active).

Q: With `Cc1ccc(O)c(C(C)(C)C)c1` as the molecule, how does the Potency read?
A: Its Potency is “inactive”.

Q: Which Potency does the source give for `Cc1cccc(S(=O)(=O)O)c1C` here?
A: Its Potency is “inactive”.

Q: Which Potency does the source give for `Clc1ccc2cc3ccccc3cc2c1` here?
A: Its Potency is “inactive”.

Q: For `O=[N+]([O-])c1cc(Cl)c(Cl)c(Cl)c1Cl`, which Potency is on record?
A: The Potency was “inactive”.
